# Only some compounds are listed: those with a hit (about 2.4% of all), similar ones and a draw of the others.
# D2 PAM-1 = Beta-Arrestin HTS for Positive Allosteric Modulators of the Human D2 Dopamine Receptor: Potentiators | AID 624464, 2012 | D(2) dopamine receptor (Homo sapiens), P14416 | DiscoveRx D2 beta-arrestin cells, luminescence, 90 min; 100% = 57 uM dopamine signal | 360,000 compounds, 0.23% hits | potentiation, % (test concentration not listed); in the data active = potentiation above about 50%; inconclusive = mostly about 30% to 49%
# Target sequence (P14416 whole entry, looked up): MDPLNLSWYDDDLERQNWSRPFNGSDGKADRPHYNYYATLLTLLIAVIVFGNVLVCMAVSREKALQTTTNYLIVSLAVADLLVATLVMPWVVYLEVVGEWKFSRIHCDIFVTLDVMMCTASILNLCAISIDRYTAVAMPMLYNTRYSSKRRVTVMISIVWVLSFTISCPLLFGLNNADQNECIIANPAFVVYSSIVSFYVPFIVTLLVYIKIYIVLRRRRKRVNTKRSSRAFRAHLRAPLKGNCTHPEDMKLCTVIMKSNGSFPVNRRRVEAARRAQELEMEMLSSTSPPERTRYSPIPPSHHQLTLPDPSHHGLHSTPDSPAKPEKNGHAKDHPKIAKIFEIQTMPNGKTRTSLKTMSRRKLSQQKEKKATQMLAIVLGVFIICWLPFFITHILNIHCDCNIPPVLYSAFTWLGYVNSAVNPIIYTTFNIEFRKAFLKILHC
#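 PathHunter beta-arrestin assay in DiscoveRx D2 cells. Compounds were added with an EC20 of dopamine (50 nM final) for 90 min at 37 deg C. Luminescence was read 1 h after detection reagent, with 57 uM dopamine as the EC100 control.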
# D2 antagonist = HTS Assay for Allosteric Antagonists of the Human D2 Dopamine Receptor: Primary Screen for Antagonists. inhibition, % at 10 µM. 340,000 compounds, 2% hits. HEK293 TREx D2 cells, calcium flux, dopamine EC80; in the data active = inhibition above about 30%; inactive = below that, where a call was filed; note: 0% is about no effect
#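 Tetracycline-induced HEK293 TREx cells expressing D2 receptor forced-coupled to calcium signalling, loaded with no-wash calcium dye. Compounds added and calcium flux read 180 s, then dopamine added at EC80 and read a further 180 s.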
# D2 ag-1 = Beta-Arrestin HTS for Positive Allosteric Modulators of the Human D2 Dopamine Receptor: Agonists; D(2) dopamine receptor (Homo sapiens), P14416; DiscoveRx PathHunter D2 beta-arrestin, luminescence, 90 min; 100% = 57 uM dopamine signal; activation, % (no concentration beside the values); 360,000 compounds, 0.084% hits; AID 624465, 2012; in the data active = activation above about 40%; inconclusive = between about 15% and that limit
#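 Agonist mode: compounds alone added to overnight-plated D2 PathHunter cells for 90 min at 37 C, with 57 uM final dopamine (EC100) defining full response. Beta-arrestin recruitment detected by chemiluminescent reagent, read after 1 h at ambient temperature.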
# D2 ag-2 = HTS Assay for Allosteric Agonists of the Human D2 Dopamine Receptor: Primary Screen for Agonists; D(2) dopamine receptor (Homo sapiens), P14416; 340,000 compounds, 0.53% hits; AID 485358, 2010; activation, % at 2 µM; HEK293 T-REx D2 cells, calcium flux agonist mode;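 active = activation over 3 SD above normal in the single-dose calcium agonist read, cut at about 30% in these data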; note: 0% is about no effect
#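 Tetracycline-induced HEK293 Trex cells with D2 receptor force-coupled to calcium signaling, plated overnight at 30 C and loaded with no-wash calcium dye. Calcium flux read kinetically for 180 s after compound addition; responses flag agonists.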
# D2 PAM-2 = HTS Assay for Positive Allosteric Modulators of the Human D2 Dopamine Receptor: Primary Screen for Potentiators | D(2) dopamine receptor (Homo sapiens), P14416 | potentiation, % at 10 µM | 340,000 compounds, 0.34% hits | HEK293 T-REx D2, calcium flux, EC20 dopamine potentiation | AID 485347, 2010;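 active = potentiation over 3 SD above the plate norm, cut at about 30% in these data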; note: 0% is about no effect
#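 Potentiation of an EC20 dopamine calcium response measured kinetically over 180 s, after a preceding 180 s compound-only read flagging agonists. Cells: inducible Hek293 Trex D2 line, 4000/well, cultured overnight at 30 C before dye loading.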
# The depositor's hits bear a star; ? = inconclusive; / = not tested or not shown; ! = not confirmed by another sample.
SMILES,D2 PAM-1,D2 antagonist,D2 ag-1,D2 ag-2,D2 PAM-2
Cc1ccc(S(=O)(=O)N(c2cc(Cl)c(O)c(Cl)c2)P(=O)(OC(C)C)OC(C)C)cc1,-8,5,3,0,31*
Fc1ccc(C(OCCN2CCCC2)c2ccc(F)cc2)cc1,-41,13,-5,1,-23
O=C(CCc1nc(C2=CCN(Cc3cccc(Cl)c3)CC2)no1)Nc1ccccc1F,/,/,/,1,4
COc1ccc2ccc(O)c(CN3CC=C(c4ccccc4)CC3)c2c1,-4,19,-2,17,-17
COc1cccc(NC(=O)c2cccn(Cc3ccccc3C)c2=O)c1,/,/,/,1,2
COc1ccccc1N1CCN(Cc2ccc3c(c2)OCO3)CC1,-12,/,7,/,/
CN1CCN(c2nc(N)c(Br)c(Cl)n2)CC1,-54,69*,-3,1,-17
O=C(c1ccco1)c1cn(Cc2ccc(Cl)cc2)c2ccccc12,-1,31*,-3,-1,-12
Oc1ccc(CC2CC3CCN2CC3)cc1O (configuration not stated),-10,-6,7,30*,-1
CN1CCN(c2c(F)cc([N+](=O)[O-])c(N)c2Br)CC1,-16,35*,-4,0,-19
CCOC(=O)c1ccc(NC(=O)c2c(O)[nH]c(=O)[nH]c2=O)cc1,-6,-2,1,54*,0
CN1CC[C@@]23CCCC[C@@H]2[C@@H]1Cc1ccc(O)cc13,2,/,-5,/,/
O=C1CC(c2c(F)cccc2Cl)c2c(c3ccccc3oc2=O)O1 (configuration not stated),/,/,/,0,-2
CCSc1nnc(NC(=O)c2cccn(Cc3ccc(Cl)cc3)c2=O)s1,/,/,/,1,-5
CCOC(=O)C1CCCCC12C(C#N)=C(N)Oc1n[nH]c(C)c12 (configuration not stated),-9,30*,-4,1,-2
C=C1C(O)[C@@H]2O[C@]3(CC[C@H](/C=C/C(C)[C@@H]4CC(C)=CC5(O[C@H](C[C@@](C)(O)C(=O)O)CCC5O)O4)O3)CC[C@H]2O[C@@H]1C(O)CC(C)[C@H]1OC2(CCCCO2)CCC1C (some centres not stated),-22,/,-6,/,/
Cc1ccc(-c2cc(-c3ccccc3)cc(-c3ccccc3)[n+]2-c2ccccc2)cc1,11,38*,11,2,-3
Cc1cc(C)cc(N2C(=O)NC(=O)/C(=C\c3cccn3-c3ccccc3)C2=O)c1,-2,-6,-3,4,19
CC1CCC2[C@@H](C)C(=O)OC3O[C@]4(C)CCC1C32OO4 (some centres not stated),53*,/,?,/,/
Cc1ccc(-n2c(/C=C/c3ccccc3)nc3ccccc3c2=O)cc1Cl,/,/,/,0,7
CCCCCCn1c(O)c(C=Nc2ccccc2N2CCOCC2)c(=O)[nH]c1=S,-3,37*,-4,1,10
COc1ccc(C(=O)C2CCCN(C3CSCCSC3)C2)c(OC)c1 (configuration not stated),-18,57*,2,1,-15
CN1/C(=C\C=C2C(=O)NC(=O)NC2=O)C(C)(C)c2ccccc21,1,-14,-4,50*,/
Cc1ccc(Cn2cccc(C(=O)Nc3cc(C)on3)c2=O)cc1,/,/,/,21,19
CN1C(=O)CN=C(c2ccc(Cl)cc2)c2cc(Cl)ccc21,0,34*,-2,-1,7
SMILES,D2 PAM-1,D2 antagonist,D2 ag-1,D2 ag-2,D2 PAM-2
COc1ccccc1OCC#CCN1CCCCCC1,-10,/,0,/,/
CCOC(=O)C1CCCN(c2ccc([N+](=O)[O-])c3nonc23)C1 (configuration not stated),-15,52*,4,135*,-8
C[C@H](NC(=O)CCC(=O)N1C[C@H]2C[C@H](C1)c1cccc(=O)n1C2)c1ccccc1,5,17,2,0,-6
Fc1ccc2c(c1)nnn2C1CCN(Cc2ccccc2)CC1,-37,82*,-3,1,-26
COc1ccc(-n2c(/C=C\c3ccccc3F)nc3ccccc3c2=O)c(OC)c1,/,/,/,/,13
O=c1cc(C(F)(F)F)c2cc3c4c(c2o1)CCCN4CCC3,9,79*,-1,143*,-20
CCn1cc(C(=O)O)c(=O)c2ccc(C)nc21,-6,41*!,-6,0,4
C1=C(c2c[nH]c3ccccc23)CCN(Cc2ccccc2)C1,6,70*,-19,0,-21
Cc1nnc(NC(=O)c2cccn(Cc3ccccc3F)c2=O)s1,/,/,/,2,2
c1ccc(CN2CCc3nc4ccccc4cc3C2)cc1,27,76*,95*,78*,-28
Cc1ccccc1-n1c(/C=C/c2ccccc2F)nc2ccccc2c1=O,/,/,/,-1,1
CN1C(=O)CN=C(c2ccc[nH]2)c2cc(Cl)ccc21 (tested in a mixture with another compound),-7,/,-2,/,/
CC(=O)N1CCC2(CC1)CC(=O)c1cc(OCC(=O)N3CCN(C)CC3)ccc1O2,-5,-4,-1,0,-3
N#Cc1c(Br)n(C2OC(CO)C(O)C2O)c2ncnc(N)c12 (configuration not stated),?,/,70*,/,/
N=Cc1c(O)n(-c2ccccc2)c(=O)n(-c2ccccc2)c1=O,64*,-9,-6,1,24
COc1ccc(OC)c(CCNCc2c(C(=O)O)c(C)n(Cc3ccc(F)cc3Cl)c2C)c1,/,/,/,0,-3
C[C@]12CCC3C(CC[C@H]4C[C@@H](O)CC[C@]34C)C1CC[C@@H]2OC(=O)[C@H](N)CCCCN (some centres not stated),-6,/,1,/,/
O=S1(=O)N(Cc2ccccc2)CCCN1Cc1ccc(F)cc1Cl,/,/,/,0,-4
O=C1CC(c2cccnc2)=NN1c1ccc(Cl)cc1Cl,-12,4,-2,0,6
Cc1ccccc1C1=NCC(=S)Nc2ccc(Cl)cc21,-24,41*,-7,-1,-1
Cc1ccccc1Cn1cccc(C(=O)Nc2cc(Cl)ccc2C#N)c1=O,/,/,/,/,-12
Nc1c(C(=O)Nc2ccc(F)c(Cl)c2)sc2nc3c(cc12)N1CCC3CC1,/,/,/,0,0
O=C1CC(c2ccc(F)cc2)c2c(c3ccccc3oc2=O)O1 (configuration not stated),/,/,/,/,9
CCc1nc(SC)ncc1C(=O)Nc1ccc(Cl)cc1C(=O)c1ccccc1,/,/,/,-1,/
Cc1ccc(Cn2cccc(C(=O)Nc3ccc4c(c3)OCO4)c2=O)cc1,/,/,/,0,0
SMILES,D2 PAM-1,D2 antagonist,D2 ag-1,D2 ag-2,D2 PAM-2
C[C@H]1CCC[C@H](O)CCCCCc2cc(O)cc(O)c2C(=O)O1,2,32*,-3,1,7
COCCCn1c(N)c(C(=O)OC(C)COC)c2nc3ccccc3nc21 (configuration not stated),-11,43*,-4,-1,-2
CCOc1ccc(CN2CCN(C(=O)Cc3ccccc3)CC2)cc1,-21,-14,-7,1,-3
COc1cc(C)c(CN2CC=C(c3ccc(F)cc3)CC2)cc1C,-17,84*,0,-1,-27
COC(=O)C1=C(c2ccc(OCc3ccccc3)cc2)C[C@@H]2CC[C@H]1N2C(=O)NCc1ccc(F)cc1,-6,/,-9,/,/
COc1ccc(Cl)cc1NC(=O)CN1C(=O)CN=C(c2ccccc2)c2cc(Cl)ccc21,/,/,/,1,-1
